Laboratory results: PubChem BioAssay (NCATS)
Where “and” joins values, the source holds several entries; their conditions need not be identical. Equal values may be shown once. Inconclusive results are not listed. Where a call stands in place of a potency, no number is given. Calls of active or inactive are those of the source. The call rests on the fitted dose curve; in most records, active means well fitted curve in the direction sought with a large enough effect; inconclusive means small, poorly fitted or top-dose-only effect, or another doubt; inactive means no such curve, though single readings can be large; an effect the other way counts as inactive or inconclusive.

Key:
[1] = qHTS of pediatric cancer cell lines to identify multiple opportunities for drug repurposing: Primary screen for SK-N-MC cells (AID 1347093); further: potency means the concentration at half of the fitted maximal effect
Procedure, shortened: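 Metabolically active cells were quantified by ATP-dependent luminescence (CellTiter-Glo, 15 min at room temperature) following 48 h treatment. Cells had been plated at 500-1,000 per well and settled for 5 h beforehand.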

[2] = qHTS of pediatric cancer cell lines to identify multiple opportunities for drug repurposing: Primary screen for BT-37 cells (AID 1347094); further: potency means the concentration at half of the fitted maximal effect
Procedure, shortened: (§1)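 500-1,000 cells/well; 5 h pre-incubation 37 °C/5% CO2; compound pinned; 48 h; CellTiter-Glo, 15 min RT; luminescence. MIPE 11-pt from 0.78 nM, NPC 8-pt from 0.59 nM final. Bortezomib 2.3 µM final as positive control.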

[3] = qHTS of pediatric cancer cell lines to identify multiple opportunities for drug repurposing: Primary screen for NB-EBc1 cells (AID 1347095); further: potency means the concentration at half of the fitted maximal effect
Procedure, shortened: as §1

[4] = qHTS of pediatric cancer cell lines to identify multiple opportunities for drug repurposing: Primary screen for U-2 OS cells (AID 1347096); further: nearly all actives have a fitted effect of over 50% in size
Procedure, shortened: (§2)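 Viability after 48 h compound treatment at 37C, 500-1,000 cells/well, read as ATP luminescence with CellTiter-Glo. Primary screens used 11-point (MIPE, 0.78 nM-46 µM) or 8-point (NPC, 0.59 nM-46 µM) final concentrations; follow-up screens used 11-point dilutions.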

[5] = qHTS of pediatric cancer cell lines to identify multiple opportunities for drug repurposing: Primary screen for Saos-2 cells (AID 1347097); further: nearly all actives have a fitted effect of over 40% in size; further: potency means the concentration at half of the fitted maximal effect
Procedure, shortened: as §1

[6] = qHTS of pediatric cancer cell lines to identify multiple opportunities for drug repurposing: Primary screen for SK-N-SH cells (AID 1347098); further: nearly all actives have a fitted effect of over 65% in size; further: potency means the concentration at half of the fitted maximal effect
Procedure, shortened: (§3)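 Cells (500-1,000/well) rested 5 h, then received compounds for 48 h; metabolically active cells were measured by CellTiter-Glo luminescence. Final concentrations spanned up to 46 µM (MIPE, 11-point) or 0.59 nM-46 µM (NPC, 8-point) in primary screens, 11-point in follow-ups.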

[7] = qHTS of pediatric cancer cell lines to identify multiple opportunities for drug repurposing: Primary screen for LAN-5 cells (AID 1347100); further: potency means the concentration at half of the fitted maximal effect
Procedure, shortened: as §2

[8] = qHTS of pediatric cancer cell lines to identify multiple opportunities for drug repurposing: Primary screen for NB1643 cells (AID 1347099); further: nearly all actives have a fitted effect of over 50% in size; further: potency means the concentration at half of the fitted maximal effect
Procedure, shortened: as §1

[9] = qHTS of pediatric cancer cell lines to identify multiple opportunities for drug repurposing: Primary screen for BT-12 cells (AID 1347101); further: nearly all actives have a fitted effect of over 25% in size; further: potency means the concentration at half of the fitted maximal effect
Procedure, shortened: as §3

[10] = qHTS of pediatric cancer cell lines to identify multiple opportunities for drug repurposing: Primary screen for A673 cells (AID 1347092); further: nearly all actives have a fitted effect of over 45% in size; further: potency means the concentration at half of the fitted maximal effect
Procedure, shortened: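 A673 cells (500-1,000 cells/well in growth media) were pre-incubated 5 h at 37 degrees C, then exposed to compounds for 48 h. Viability was read as CellTiter-Glo luminescence; concentration-response curves came directly from the primary screen.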

What does the source list for CC1CC2C3CCC4=CC(=O)C=C[C@]4(C)[C@@]3(F)[C@@H](O)C[C@]2(C)[C@@]1(O)C(=O)CO (stereo partly drawn)?
Potency [1]: 13.2 µM (active); Potency [2]: inactive; Potency [3]: inactive; Potency [4]: inactive; Potency [5]: inactive; Potency [6]: inactive; Potency [7]: inactive

Which results are given for CC(C)NCC(O)c1ccc(NS(C)(=O)=O)cc1 (stereo not drawn)?
Potency [1]: 10.5 µM (active); Potency [2]: inactive; Potency [3]: inactive; Potency [4]: inactive; Potency [5]: inactive; Potency [6]: inactive; Potency [8]: inactive; Potency [7]: inactive; Potency [9]: inactive

What does the source list for CC(C(=O)O)c1ccc2c(c1)CC(=O)c1ccccc1S2 (stereo not drawn)?
Potency [3]: inactive; Potency [4]: inactive; Potency [5]: inactive; Potency [7]: inactive

What does the source list for CNC1CCCN(c2c(F)cc3c(=O)c(C(=O)O)cn(C4CC4)c3c2OC)C1 (stereo not drawn)?
Potency [1]: inactive; Potency [2]: inactive; Potency [3]: inactive; Potency [4]: inactive; Potency [5]: inactive; Potency [7]: inactive; Potency [9]: inactive

For N[C@@H](Cc1ccc(O)c(O)c1)C(=O)O, which Potency [2] is on record?
Its Potency is “inactive”.

What about the Potency [3] of the same compound?
The Potency was “inactive”.

What about the Potency [4] of the same compound?
The Potency was “inactive”.

And the Potency [5]?
Its Potency is “inactive”.

What about the Potency [6] of the same compound?
The Potency was “inactive”.

And the Potency [7]?
Its Potency is “inactive”.

What about the Potency [9] of the same compound?
Its Potency is “inactive”.

For Clc1ccccc1CN1CCc2sccc2C1, which Potency [2] is on record?
The Potency was 1.53 µM (active).

And the Potency [3]?
Its Potency is “inactive”.

What about the Potency [4] of the same compound?
Its Potency is “inactive”.

And the Potency [5]?
The Potency was 1.48 µM (active).

And the Potency [6]?
The Potency was “inactive”.

What about the Potency [9] of the same compound?
Its Potency is 1.93 µM (active).

For CC[C@H](C)C(=O)O[C@H]1C[C@@H](C)C=C2C=C[C@H](C)[C@H](CC[C@@H]3C[C@@H](O)CC(=O)O3)[C@H]21, which Potency [4] is on record?
The Potency was “inactive”.

And the Potency [5]?
The Potency was 5.9 µM (active).

What about the Potency [6] of the same compound?
Its Potency is 4.86 µM (active) and 19.2 µM (active).

What about the Potency [8] of the same compound?
Its Potency is “inactive”.

What about the Potency [7] of the same compound?
Its Potency is “inactive”.

What about the Potency [9] of the same compound?
Its Potency is 1.23 µM (active) and 3.43 µM (active).

What does the source list for CC(C)(C)NC(=O)[C@H]1CC[C@H]2[C@@H]3CC[C@H]4NC(=O)C=C[C@]4(C)[C@H]3CC[C@]12C?
Potency [4]: inactive; Potency [5]: 14.8 µM (active)

For CCC(=O)O[C@]1(C(=O)SCF)[C@H](C)C[C@H]2[C@@H]3C[C@H](F)C4=CC(=O)C=C[C@]4(C)[C@@]3(F)[C@@H](O)C[C@@]21C, which Potency [1] is on record?
The Potency was “inactive”.

And the Potency [2]?
The Potency was “inactive”.

And the Potency [3]?
Its Potency is “inactive”.

And the Potency [4]?
The Potency was “inactive”.

And the Potency [8]?
Its Potency is “inactive”.

And the Potency [7]?
Its Potency is “inactive”.

And the Potency [9]?
The Potency was “inactive”.

For CN(Cc1cc(Br)cc(Br)c1N)C1CCCCC1, which Potency [10] is on record?
Its Potency is “inactive”.

And the Potency [2]?
The Potency was “inactive”.

And the Potency [4]?
Its Potency is “inactive”.

What about the Potency [6] of the same compound?
Its Potency is “inactive”.

What about the Potency [8] of the same compound?
The Potency was “inactive”.

What about the Potency [7] of the same compound?
The Potency was “inactive”.

What about the Potency [9] of the same compound?
Its Potency is “inactive”.

With CC(=O)Oc1ccccc1C(=O)Nc1ncc([N+](=O)[O-])s1 as the compound, how does the Potency [10] read?
Its Potency is 42.9 µM (active).

And the Potency [2]?
The Potency was 28 µM (active) and 19.5 µM (active).

And the Potency [3]?
Its Potency is 10.8 µM (active) and 15 µM (active).

And the Potency [5]?
Its Potency is 27 µM (active).

And the Potency [6]?
The Potency was “inactive”.

What about the Potency [8] of the same compound?
The Potency was 42.9 µM (active) and 21.1 µM (active).

And the Potency [7]?
The Potency was 27 µM (active) and 15 µM (active).

And the Potency [9]?
The Potency was 39.5 µM (active) and 21.9 µM (active).

For C[C@@H](CN1CC(=O)NC(=O)C1)N1CC(=O)NC(=O)C1, which Potency [2] is on record?
The Potency was 6.85 µM (active).

What about the Potency [3] of the same compound?
The Potency was 3.72 µM (active).

What about the Potency [4] of the same compound?
The Potency was “inactive”.

What about the Potency [5] of the same compound?
The Potency was “inactive”.

And the Potency [6]?
Its Potency is “inactive”.

What about the Potency [7] of the same compound?
Its Potency is 4.18 µM (active).

And the Potency [9]?
The Potency was “inactive”.

Which Potency [10] does the source give for N=C(N)c1ccc(OCCCCCOc2ccc(C(=N)N)cc2)cc1 here?
The Potency was 21.1 µM (active) and 14.8 µM (active).

And the Potency [3]?
The Potency was “inactive”.

And the Potency [4]?
The Potency was “inactive”.

And the Potency [6]?
Its Potency is 9.61 µM (active).

And the Potency [8]?
Its Potency is 20.9 µM (active).

And the Potency [9]?
Its Potency is 2.46 µM (active) and 4.85 µM (active).

Which results are given for O=C(O)c1ccc(-n2nc(-c3ccccc3O)nc2-c2ccccc2O)cc1?
Potency [2]: 24.6 µM (active); Potency [3]: 8.33 µM (active); Potency [7]: inactive

For CNS(=O)(=O)CCc1ccc2[nH]cc(C3CCN(C)CC3)c2c1, which Potency [4] is on record?
Its Potency is “inactive”.

And the Potency [5]?
Its Potency is “inactive”.

What does the source list for COc1ccc2cc3[n+](cc2c1OC)CCc1cc2c(cc1-3)OCO2?
Potency [10]: 2.11 µM (active) and 2.35 µM (active); Potency [4]: inactive; Potency [6]: inactive; Potency [8]: 15 µM (active) and 18.7 µM (active); Potency [7]: 10.6 µM (active) and 16.6 µM (active); Potency [9]: 3.09 µM (active) and 4.32 µM (active)

What does the source list for CC(C)Cn1cnc2c(N)nc3ccccc3c21?
Potency [1]: 16.6 µM (active); Potency [4]: inactive

For CCC(C)(C)c1ccc(CC(C)CN2C[C@@H](C)O[C@@H](C)C2)cc1 (stereo partly drawn), which Potency [2] is on record?
The Potency was “inactive”.

And the Potency [3]?
Its Potency is “inactive”.

And the Potency [4]?
Its Potency is “inactive”.

What about the Potency [6] of the same compound?
Its Potency is “inactive”.

What about the Potency [8] of the same compound?
The Potency was “inactive”.

And the Potency [7]?
Its Potency is “inactive”.

And the Potency [9]?
Its Potency is “inactive”.

Which Potency [2] does the source give for O[C@@H](CNC[C@H](O)[C@H]1CCc2cc(F)ccc2O1)[C@@H]1CCc2cc(F)ccc2O1 here?
The Potency was 27.6 µM (active).

What about the Potency [3] of the same compound?
The Potency was 21.1 µM (active).

And the Potency [5]?
Its Potency is 26.4 µM (active).

And the Potency [6]?
Its Potency is 27.3 µM (active).

What about the Potency [9] of the same compound?
The Potency was 27.3 µM (active).

Which Potency [2] does the source give for COc1cc2ncnc(Nc3cccc(Cl)c3)c2cc1OC here?
Its Potency is 21.7 µM (active).

And the Potency [6]?
Its Potency is 8.57 µM (active).

What about the Potency [8] of the same compound?
The Potency was 0.372 µM (active).

Which results are given for OCc1ccc(-c2nn(Cc3ccccc3)c3ccccc23)o1?
Potency [2]: inactive; Potency [3]: inactive; Potency [4]: inactive; Potency [6]: inactive; Potency [8]: inactive; Potency [7]: inactive; Potency [9]: inactive

For O=c1cc(O)c(Cl)c[nH]1, which Potency [2] is on record?
The Potency was “inactive”.

And the Potency [3]?
Its Potency is “inactive”.

And the Potency [4]?
Its Potency is “inactive”.

What about the Potency [5] of the same compound?
The Potency was “inactive”.

What about the Potency [6] of the same compound?
The Potency was “inactive”.

What about the Potency [7] of the same compound?
Its Potency is “inactive”.

What about the Potency [9] of the same compound?
The Potency was “inactive”.

Which Potency [2] does the source give for CC(C)(Sc1cc(C(C)(C)C)c(O)c(C(C)(C)C)c1)Sc1cc(C(C)(C)C)c(O)c(C(C)(C)C)c1 here?
The Potency was “inactive”.

What about the Potency [3] of the same compound?
Its Potency is “inactive”.

And the Potency [4]?
Its Potency is “inactive”.

What about the Potency [5] of the same compound?
Its Potency is “inactive”.

And the Potency [6]?
Its Potency is “inactive”.

What about the Potency [8] of the same compound?
The Potency was “inactive”.

What about the Potency [7] of the same compound?
Its Potency is “inactive”.

And the Potency [9]?
The Potency was “inactive”.

Which Potency [2] does the source give for COc1cnc(NS(=O)(=O)c2ccc(N)cc2)nc1 here?
Its Potency is “inactive”.

What about the Potency [3] of the same compound?
The Potency was “inactive”.

And the Potency [4]?
The Potency was “inactive”.

What about the Potency [5] of the same compound?
Its Potency is “inactive”.

What about the Potency [9] of the same compound?
The Potency was “inactive”.

Which results are given for O=C(O)C1CCCN(CCC=C(c2ccccc2)c2ccccc2)C1 (stereo not drawn)?
Potency [2]: inactive; Potency [3]: inactive; Potency [4]: inactive; Potency [5]: inactive; Potency [7]: inactive; Potency [9]: inactive

With COc1cc2c(Nc3ccc(Br)cc3F)ncnc2cc1OCC1CCN(C)CC1 as the compound, how does the Potency [3] read?
Its Potency is “inactive”.

And the Potency [4]?
The Potency was “inactive”.

What about the Potency [5] of the same compound?
Its Potency is “inactive”.

And the Potency [9]?
Its Potency is “inactive”.
